Experimental data from PubChem BioAssay AID560 (The Scripps Research Institute Molecular Screening Center, 2006).
Among all 65,000 compounds or so, about 980 (1.5%) were called active. This excerpt belongs to a sample that is enriched for actives. Unmarked numbers belong to inactive results.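 How the source made its calls: active means activation above the mean of all tested compounds plus 3 SD (cut at about 49% in these data); inactive means the rest.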

Each compound was assayed against Nuclear receptor ROR-alpha (Homo sapiens) (UniProt P35398) (assay: activators of orphan receptor RORA, primary screen, cell-based, luminescence (AID 560;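 further: 0% = DMSO-treated RORA cells and 100% = added signal equal to DMSO minus mock-transfected cells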)). Conditions: CHO-K1 Gal4-RORA LBD luciferase reporter, at 10 µM, hits give high values, percent increase over mock-subtracted basal signal.
Sequence of Nuclear receptor ROR-alpha (Homo sapiens) (P35398 whole entry, looked up, the tested form may be a part): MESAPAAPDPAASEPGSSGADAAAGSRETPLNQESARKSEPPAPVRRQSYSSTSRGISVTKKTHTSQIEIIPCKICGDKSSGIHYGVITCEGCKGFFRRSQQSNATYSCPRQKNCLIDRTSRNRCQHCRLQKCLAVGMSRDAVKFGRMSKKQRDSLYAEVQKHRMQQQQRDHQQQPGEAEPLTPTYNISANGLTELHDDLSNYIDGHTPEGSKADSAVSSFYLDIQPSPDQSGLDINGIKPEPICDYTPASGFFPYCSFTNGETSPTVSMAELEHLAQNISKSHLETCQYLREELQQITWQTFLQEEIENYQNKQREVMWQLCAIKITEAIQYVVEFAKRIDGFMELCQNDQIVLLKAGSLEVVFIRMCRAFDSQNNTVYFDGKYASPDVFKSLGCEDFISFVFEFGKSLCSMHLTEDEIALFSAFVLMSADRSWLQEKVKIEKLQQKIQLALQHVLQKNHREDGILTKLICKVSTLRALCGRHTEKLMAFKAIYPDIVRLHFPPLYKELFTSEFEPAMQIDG
For `O=C(Nc1ccc(-c2nnc(-c3ccccc3)o2)cc1)c1ccc(Br)o1`, the activation was 9.1%.
`COC(=O)c1cccc(NC(=O)CN2CCC(NC(=O)c3cc(OC)c(OC)c(OC)c3)CC2)c1` was tested, and the activation was 17.2%.
`COCc1nc2ccccc2n1Cc1ccccc1Br` showed an activation of -6.2%.
`C#CCN1C(=O)C(O)(CC(=O)c2cc(OC)ccc2OC)c2ccccc21` (centres undefined) gave an activation of -9.4%.
Work on `O=C(CSc1nnc(-c2cccs2)n1-c1ccccc1)NCc1ccco1` yielded an activation of 11.1%.
With `COc1ccc(-n2c(SC)nc(O)cc2=O)cc1` the activation was -8.4%.
In the case of `CC(=O)Nc1cccc(-c2cnc3ccccc3n2)c1`, the activation was 72.9% (active).
With `O=C(CN1C(=O)C2C3C=CC(C3)C2C1=O)NCCc1ccccc1Cl` (centres undefined) the activation was 0.8%.
Work on `Cc1ccnc(NC(=O)c2ccc(NC(=O)c3ccco3)cc2)c1` yielded an activation of 29.2%.
`Cc1cccc(NC(=O)COc2ccccc2C)n1` showed an activation of -18.4%.
`O=C(Cn1cc2c(n1)CCCCC2)NCCN1CCOCC1` was tested, and the activation was -13.6%.
For `COC(=O)Cc1cc(=O)n(-c2nc3ccccc3s2)[nH]1`, the activation was -10.3%.
In the case of `CC(C)C(c1nnnn1CCc1ccccc1)N1CCN(C(=O)c2ccco2)CC1` (centres undefined), the activation was -9%.
`C=CCn1c(=S)[nH]c2nc3c(cc2c1=O)COC(C)(C)C3` showed an activation of -9.2%.
`Cn1nnc2cc(C(=O)NCCC3=CCCCC3)ccc21` showed an activation of 18.1%.
`CC(=O)Nc1ccc(NS(=O)(=O)c2cc(C)sc2C)cc1` showed an activation of -3%.
In the case of `COc1ccccc1NC(=O)c1ccc(C)s1`, the activation was 48.9% (active).
With `O=C(O)C1CCCCC1C(=O)Nc1ccc(Cl)cc1` (centres undefined) the activation was -6.2%.
`CC(=O)OC(C(=O)NC1CCCCC1)c1ccccc1` (centres undefined) showed an activation of -15.4%.
For `COc1ccc(-c2cc3ccc(OCc4nn[nH]n4)cc3oc2=O)cc1`, the activation was -23.3%.
Work on `COc1cc(OC)c(C(=O)NC2CCCCCC2)cc1OC` yielded an activation of -17%.
In the case of `O=C(Nc1nnc(CCc2ccccc2)s1)C1CCCO1` (centres undefined), the activation was 0.2%.
In the case of `COc1ccc(OC)c(N=Cc2c(O)[nH]c3ccccc23)c1`, the activation was -14.1%.
In the case of `Nc1c(C(=O)NCc2ccccc2)nnn1Cc1cccc(Cl)c1`, the activation was 9.8%.
For `C#CC(C)(C)NC(=O)CSc1nc2c(c(=O)n(C)c(=O)n2C)n1CCCC`, the activation was 5%.
For `Cc1cccc(-c2noc(-c3ccc(F)cc3)n2)c1`, the activation was 31%.
`Cc1ccc(S(=O)(=O)C2(S(=O)(=O)c3ccc(C)cc3)CCCC2)cc1` gave an activation of 36.3%.
`CCN1C(=O)/C(=C2/Sc3ccccc3N2CCCS(=O)(=O)O)SC1=S` gave an activation of -2.8%.
`C=C(C)Cn1c(SCC(=O)NCc2ccco2)nc2sc3c(c2c1=O)CCC3` gave an activation of -4%.
`Cc1ccc(-c2noc(CN3CCN(Cc4ccccc4)CC3)n2)cc1` showed an activation of -1.1%.
`O=C(Cn1nnc(-c2ccccc2)n1)NCc1ccccc1` showed an activation of -3.8%.
In the case of `Cn1c(CNC(=O)C(C)(C)C)nc2ccccc21`, the activation was 13.9%.
Work on `c1ccc2c(NCC3CCCO3)nc(-c3ccncc3)nc2c1` (centres undefined) yielded an activation of -11.3%.
Work on `Brc1ccc(Nc2c3c(nc4ncnn24)CCC3)cc1` yielded an activation of -16.4%.
In the case of `O=C(CSc1nc2ccccc2[nH]1)c1cccs1`, the activation was 56.5% (active).
In the case of `CCn1c(SCCC(C)C)nnc1-c1c[nH]c2ccccc12`, the activation was 8.7%.
`CC(=O)c1nc(N2C(=O)C3CC=C(C)CC3C2=O)sc1C` (centres undefined) gave an activation of 1.8%.
`CCOC(=O)c1c(NC(=O)c2ccc(Br)o2)sc2c1CCCC2` gave an activation of 10.7%.
`CCCS(=O)(=O)N1CCN(C(=O)c2cccs2)CC1` showed an activation of -4.5%.
`Cc1nnc(SCC(=O)Nn2cnnc2)s1` showed an activation of 2.5%.
For `CC(=NCC1CCCO1)c1c(O)[nH]c(=O)[nH]c1=O` (centres undefined), the activation was 2.9%.
With `COc1ccc(C(=O)Nc2ccc3c(c2)OCO3)cc1OC` the activation was 69.8% (active).
For `Cn1cccc1C(=O)Nc1nccs1`, the activation was 12.1%.
`CC(C)(C)c1ccc(C(=O)CSc2ncn[nH]2)cc1` was tested, and the activation was 54.2% (active).
`O=C(CS(=O)(=O)Cc1ccccc1)NCC1CCCO1` (centres undefined) gave an activation of 11.4%.
In the case of `CC(=O)CSc1nnc(CSc2ncccn2)n1C1CCCCC1`, the activation was -9.7%.
For `COc1ccc(C)c2sc(=NC(=O)c3ccc(C#N)cc3)n(C)c12`, the activation was 84.6% (active).
Compound `Cc1ccccc1Nc1nc(N)nc(CN2CCN(c3ccccn3)CC2)n1` has an activation of -2.8%.
For `O=C1C(C=NCC2CCCO2)=C(O)c2ccccc21` (centres undefined), the activation was 48.7% (active).
In the case of `COc1ccc(-n2ncc3c(N4CCc5ccccc54)ncnc32)cc1`, the activation was 50.3% (active).
Compound `Cc1ccccc1-c1nnn(CC(=O)c2ccc(S(=O)(=O)N3CCCC3)cc2)n1` has an activation of -9.2%.
For `CCOC(=O)c1nc(-c2ccc3c(c2)OCO3)[nH]c1C`, the activation was 66.7% (active).
In the case of `CCOC(=O)c1c(C)[nH]c(C(=O)COc2ccc3c(c2)OCO3)c1C`, the activation was 28.3%.
In the case of `CCn1cc(NC(=O)Nc2ccc(OC)c(OC)c2)c(C(N)=O)n1`, the activation was 4.9%.
`Cn1c(=NC(=O)C2CC2)sc2cc(F)cc(F)c21` showed an activation of 27.7%.
With `Cn1c(=O)c(C(=O)Nc2ncccn2)c(O)c2ccccc21` the activation was 61% (active).
`CC(C)(C)NC(=O)Cn1nnc(-c2ccccc2Cl)n1` was tested, and the activation was 65.9% (active).
Compound `COc1cccc(OCC(=O)Nc2ccccc2C(N)=O)c1` has an activation of 1.9%.
For `Nc1ccc(-c2nnc(-c3ccc(-c4ccccc4)cc3)o2)cc1`, the activation was 60.7% (active).
For `CC(=O)N1CC2(C)CN(C(C)=O)CC(C)(C1)C2=O`, the activation was -2%.
`Cc1ccc(C)c(NC(=O)C2CCCN2C(=O)OC(C)(C)C)c1` (centres undefined) showed an activation of -9%.
For `O=C(Nc1ccon1)c1cccc(Cl)c1`, the activation was -2.3%.
`CN(c1ccc(C(=O)NCCC2=CCCCC2)cc1)S(C)(=O)=O` was tested, and the activation was 63% (active).
`O=C(CN1C(=O)COc2ccccc21)NCCN1CCc2ccccc2C1` gave an activation of 20.9%.
`CCC(CC)c1nnc(NS(=O)(=O)Cc2ccccc2)s1` was tested, and the activation was -5.9%.
`O=C(O)CSCc1nc2ccccc2s1` showed an activation of 18.2%.
With `O=C(NCCCNC(=O)NC1CCCCC1)NC1CCCCC1` the activation was -10.6%.
`O=C(Nc1ccc(Oc2ccccc2)cc1)c1ccco1` showed an activation of 22.9%.
For `CCN(C(=O)CSc1ncn[nH]1)c1cccc2ccccc12`, the activation was -6.5%.
`CCOc1ccccc1NC(=O)Nc1cc(OC)ccc1OC` gave an activation of -19.1%.
`C=CCSc1nc2ccccc2[nH]1` gave an activation of 6.3%.
For `CCN(CC)S(=O)(=O)c1cc(C(=O)Nc2ccccn2)ccc1C`, the activation was 59.6% (active).
In the case of `CCCCOc1ccc(-c2ncc(C(=O)OCC)c(N)n2)cc1`, the activation was 59.3% (active).
`Oc1ccc2nc(Cc3ccccc3)[nH]c2c1` showed an activation of 2.5%.
In the case of `O=C(Nc1nncs1)c1ccccc1NS(=O)(=O)c1cccs1`, the activation was 2.5%.
`CCN1C(=O)/C(=C\N2CCN(c3ccccc3)CC2)SC1=S` showed an activation of -18%.
For `COc1cc(OC)c(C(=O)Nc2ccc(N(C)C)cc2)cc1OC`, the activation was 58.1% (active).
With `CCOc1cc(S(=O)(=O)NCc2ccc3c(c2)OCO3)ccc1F` the activation was -24.1%.
Compound `COc1cccc2sc(Nc3nc(C)c(C(C)=O)s3)nc12` has an activation of 39.6%.
For `CC(C)c1ccc(NC(=O)NC2CCCCC2)cc1`, the activation was 85.1% (active).
`O=C(COC(=O)C12CC3CC(CC(C3)C1)C2)NCc1ccco1` gave an activation of -21.1%.
For `COCCn1nnnc1CN1CCC(NC(=O)Nc2cccc(OC)c2)CC1`, the activation was -9%.
With `CCOc1ccc(Nc2oc(Cc3ccccc3)nc2C#N)cc1` the activation was 25.8%.
`O=C(NCc1ccccn1)Nc1ccc(F)cc1` showed an activation of 28.4%.
For `C=CCOC(=O)C1=C(C)OC(N)=C(C#N)C1c1ccc(F)cc1` (centres undefined), the activation was -35.4%.
`Oc1ccc(-c2csc(Nc3cccnc3)n2)cc1` showed an activation of 5.9%.
In the case of `c1ccc(-n2ncc3c(N4CCCC4)ncnc32)cc1`, the activation was -23.2%.
With `O=C(CSCc1cccs1)N1CCCC1` the activation was 22.9%.
`CCOC(=O)c1csc(NC(=O)c2ccc(S(=O)(=O)N3CCCC3)cc2)n1` was tested, and the activation was 8.6%.
In the case of `CCc1c(C)sc(NC(=O)OC)c1C(=O)N1CCOCC1`, the activation was -6.7%.
`CC1CCc2sc3nc(N4CCN(CCO)CC4)n4ncnc4c3c2C1` (centres undefined) showed an activation of 12.3%.
`Cn1c(SCc2nc3ccccc3s2)nnc1-c1ccc2c(c1)OCO2` was tested, and the activation was 37.8%.
In the case of `O=S(=O)(c1cccs1)N1CCc2ccccc2C1`, the activation was -7.5%.
With `CCN(CC)C(=O)CSc1nnc(-c2cnccn2)n1-c1ccc(C)cc1` the activation was 12%.
`Cc1cc(NC(=O)c2cnn3cccnc23)n(-c2ccccc2)n1` showed an activation of 10%.
`CC(NC(=O)COc1ccccc1)C(=O)NC1=NCCS1` (centres undefined) was tested, and the activation was -14.4%.
Work on `O=C(Nc1ccc(-c2nnc(-c3ccccc3)o2)cc1)C1CCCO1` (centres undefined) yielded an activation of 32.9%.
For `Cc1cc(C(=O)OCC(=O)NCc2ccco2)c(C)n1-c1ccccc1`, the activation was 61.4% (active).
In the case of `COc1ccccc1-c1cc(C(=O)N2CCCCC2)no1`, the activation was 56.5% (active).
`CCN1C(=O)/C(=C2\SC(N3CCCCC3)=NC2=O)c2ccccc21` was tested, and the activation was 84.9% (active).
`CCn1cc(C(=O)NCC2CCCO2)c(=O)c2cc(S(=O)(=O)N3CCCCC3)ccc21` (centres undefined) showed an activation of -5.2%.
`CN(C)CCSc1nc(N)c2c3c(sc2n1)COC(C)(C)C3` gave an activation of 10.3%.
For `Cn1c(=O)n(C)c2cc(C(=O)Nc3ccc4c(c3)OCO4)ccc21`, the activation was 19.1%.
With `Cc1ccc(CN2C(=O)CCC2C(=O)NCCCN2CCCCC2C)cc1` (centres undefined) the activation was 13.7%.
